# Compound activity from PubChem BioAssay.
# This is one part of a sample in which hits are shown more often than they occur.
# HT1080 IDH1KD tx: kills HT-1080 cells with IDH1 knockdown. HT-1080 IDH1 knockdown viability, ATP luminescence, 48 h. Potency, µM (series often up to 46.1 µM), hits mostly cytotoxic. 2% of 360,000 active. AID 686971
#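 HT-1080-IDH1KD cells (IDH1 knocked down), 750/well in RPMI with 5% FBS, treated with compound 48 h at 37 degrees C. Viability by CellTiter-Glo luminescence, normalised to DMSO and no-cell wells; concentration-response curves classed.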
# 12-LOX inh: blocks human arachidonate 12S-lipoxygenase. P18054. purified 12hLO, xylenol orange hydroperoxide absorbance. Potency, µM (titrated, usually from 108 µM), usual class: inhibitors. 1.1% of 580,000 active. AID 1671190
# Target sequence (P18054 whole entry, looked up): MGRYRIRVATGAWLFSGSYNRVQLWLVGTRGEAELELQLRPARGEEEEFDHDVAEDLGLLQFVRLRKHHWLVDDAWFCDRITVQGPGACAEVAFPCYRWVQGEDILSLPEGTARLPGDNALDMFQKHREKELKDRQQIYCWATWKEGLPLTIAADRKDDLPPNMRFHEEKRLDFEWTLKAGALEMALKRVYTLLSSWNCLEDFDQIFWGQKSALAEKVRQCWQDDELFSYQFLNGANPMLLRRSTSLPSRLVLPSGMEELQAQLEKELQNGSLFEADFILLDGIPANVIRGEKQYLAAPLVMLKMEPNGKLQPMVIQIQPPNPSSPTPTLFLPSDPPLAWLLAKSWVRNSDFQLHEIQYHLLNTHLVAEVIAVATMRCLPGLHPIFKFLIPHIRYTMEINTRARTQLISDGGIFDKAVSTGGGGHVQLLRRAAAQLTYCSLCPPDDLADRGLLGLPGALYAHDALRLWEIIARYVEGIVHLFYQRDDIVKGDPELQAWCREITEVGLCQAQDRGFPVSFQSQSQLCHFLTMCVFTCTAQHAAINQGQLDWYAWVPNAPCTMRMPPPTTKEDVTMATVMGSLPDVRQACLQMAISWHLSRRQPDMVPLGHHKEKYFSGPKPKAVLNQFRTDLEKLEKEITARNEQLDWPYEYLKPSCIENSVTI
#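 Purified human 12hLO (150 nM final) in 25 mM Hepes, 0.01% Triton X-100, pH 7.0 was preincubated 15 min at room temperature with compound. Then 40 uM arachidonic acid was added, 30 min. Hydroperoxide was read by Fe-XO absorbance ratio 573/405 nm.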
# DT40 TDP1 CPT: growth inhibition of DT40 Tdp1-/-;hTDP1 cells with camptothecin (screen for TDP1 inhibitors); chicken DT40 Tdp1-/-;hTDP1 cells + 20 nM CPT, ATP luminescence, 48 h; Potency, µM (titrated, usually from 46.2 µM), most hits filed as inhibitors; 12% of 420,000 active; note: nearly all actives have a fitted effect of over 55% in size
#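 Chicken DT40 Tdp1-/- cells stably complemented with human TDP1 were seeded at 400 cells/well in medium containing 20 nM camptothecin, exposed to pin-transferred compounds, and grown at 37 °C for at least 48 hr. Viability was read as ATP luminescence.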
# TDP1 cell noCPT: qHTS for Inhibitors of human tyrosyl-DNA phosphodiesterase 1 (TDP1): qHTS in cells in absence of CPT | DT40 Tdp1-/- hTDP1 cells, no CPT, ATP luminescence, 48 h | Potency, µM (top dose mostly 46.2 µM), most hits filed as inhibitors | 15% of 420,000 active; note: nearly all actives have a fitted effect of over 55% in size
#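 Chicken DT40 Tdp1-/- cells complemented with human TDP1, screened without camptothecin (DMSO vehicle only), 400 cells/well. Compounds pin-transferred, cells incubated at 37 °C for at least 48 hr. Growth read as ATP-dependent luminescence (CellTiter-Glo, 30 min at RT).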
# IL-1B inflam inh: inhibitors of inflammasome signaling (IL-1 beta secretion) | THP-1 LPS/ATP IL-1B secretion, AlphaLISA, 16 h; stronger effect = lower value | activity change, % at 57.5 µM | 4.7% of 360,000 active | AID 743279; in the data active = activity change below about -50%; inconclusive = mostly about -30% to -49%
#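 THP-1 cells pretreated 1 hr with compounds (up to 57.5 uM final), then stimulated with LPS (250 ng/mL final) plus ATP (1.25 mM final); secreted IL-1B measured by AlphaLISA after 16 hr, decreased signal indicating inhibition.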
# HT1080-NT tox: kills 2HG-producing HT-1080-NT fibrosarcoma cells | 1.6% of 360,000 active | AID 686970 | Potency, µM (top dose mostly 46.1 µM), actives largely listed as cytotoxic | HT-1080-NT fibrosarcoma viability, CellTiter-Glo ATP luminescence, 48 h;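 note: NT is the 2HG producing partner of a matched IDH1 knockdown line; nearly all actives have a fitted effect of over 55% in size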
#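 Viability by CellTiter-Glo luminescence after 48 h compound exposure at 37C of HT-1080-NT cells (750/well, RPMI, 5% FBS). % activity scaled between DMSO wells and medium-only wells, then curve-fitted and categorized by curve class.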
# Hits are given with their value; – = inactive; ? = inconclusive; · = no result shown; [ ] = another dose, or the depositor's remark. Unless noted, calls come from the whole dose curve; as a rule, active = well fitted curve in the direction sought with a large enough effect; inconclusive = small, poorly fitted or top-dose-only effect, or another doubt; inactive = no such curve, though single readings can be large; an effect the other way counts as inactive or inconclusive.
SMILES,HT1080 IDH1KD tx,12-LOX inh,DT40 TDP1 CPT,TDP1 cell noCPT,IL-1B inflam inh,HT1080-NT tox
COc1ccc(-n2cc(-c3ccccc3)c3c(N4CC(C)OC(C)C4)ncnc32)cc1 (stereo not drawn),23µM,–,?,12µM,–,?
C1=CC2=NC34CCCCC3CC3=C(CCCC3)N4C2=CC1=NC1CCCCC1 (stereo not drawn),?,·,5.17µM,5.17µM,-97.6,–
CC(C)CNC(=O)c1ccc2c(c1)NC(C)(COc1ccc3[nH]ccc3c1)CO2 (stereo not drawn),·,–,·,·,·,·
CCCCNC(=S)N/N=C/c1cccc(OCC)c1O,–,–,1.16µM,2.06µM,–,–
COc1cc(/C=N/NC(=O)c2sc(N)c(C#N)c2C)cc(Br)c1O,–,–,–,?,-77.0,–
Cc1cc(C)n(-c2nc3cc(Cl)ccc3nc2NCc2ccncc2)n1,·,–,·,·,·,·
c1ccc(-n2nnnc2Sc2ncnc3sc4c(c23)CCCC4)cc1,–,–,4.11µM,3.26µM,–,–
CCOCCCNC(=O)C(c1ccc(OC)cc1)N(Cc1cccs1)C(=O)c1ccc(NC(C)=O)cc1 (stereo not drawn),·,–,8.2µM,12µM,·,·
COc1ccc(NC(C)=O)cc1NC(=O)Cc1ccc(OC)c(OC)c1,·,–,·,·,·,·
O=c1c2ccccc2nnn1CSc1nnc(COc2ccc(Cl)cc2)n1Cc1ccco1,–,–,23µM,21µM,–,–
Cc1cc(OCc2cc(C(=O)N(C)CCc3cnn(C)c3)no2)cc(C)c1Cl,–,–,13µM,21µM,-59,–
c1ccc(-c2ncc(CSc3nncn3-c3ccccc3)s2)cc1,–,–,?,18µM,–,–
O=C(Nc1ccc2c(c1)OCCO2)C(Nc1ccccc1)c1ccccc1F (stereo not drawn),·,–,·,·,·,·
CC1Cc2nc(SCC(=O)N3CCc4ccccc43)n(C)c(=O)c2S1 (stereo not drawn),–,–,?,23µM,–,–
CC1CCC(Nc2nc3c(-c4cccc(C(F)(F)F)c4)nnn3c3ccccc23)CC1 (stereo not drawn),·,–,?,29µM,·,·
C=C(C)CNC(=S)N/N=C/c1ccsc1,·,–,·,·,·,·
O=C(CNc1ccc2ccccc2c1)N/N=C/c1ccc([N+](=O)[O-])o1,?,–,15µM,21µM,–,?
COC(=O)[C@@]12CCCCN1[C@H](c1ccc(-c3ccccc3)cc1)[C@H]1C(=O)N(C)C(=O)[C@H]12,–,–,?,?,–,–
Cc1ccc(NC(=O)C(NC2CCCC2)c2ccccc2)cc1Cl (stereo not drawn),–,–,?,16.4µM,?,–
Cc1nc2ccc(NS(=O)(=O)c3ccc(F)cc3F)cc2s1,–,–,?,?,–,–
O=C(CCc1ccccc1)Nc1cc(C(F)(F)F)ccc1Cl,–,–,–,–,–,–
Cc1nc2ccc(NC(=O)c3nn(C(C)C)c(=O)c4ccccc34)cc2s1,–,–,?,?,–,–
CN1CCN(c2ncnc3sc4c(c23)CCNC4)CC1,·,–,·,·,·,·
Cc1ncc(CO)c(CN2CCC3(Cc4ccccc4CNC3=O)C2)c1O (stereo not drawn),·,–[6.33 µM],·,·,·,·
O=C(O)CN1C(=O)/C(=C\c2cn(CC(=O)N3CCOCC3)c3ccccc23)SC1=S,–,?,–,–,–,–
CC1=C(C(=O)N2CCOCC2)C(c2ccc(F)c(Br)c2)C2=C(CCCC2=O)N1 (stereo not drawn),·,–,·,·,·,·
O=C(Nc1nc2c(s1)CCCC2)c1cccnc1,–,–,?,–,–,–[9.24 µM]
CCc1ccc(C(O)c2ncc(-c3ccc(Cl)cc3)[nH]2)cc1 (stereo not drawn),–,–,?,?,–,–
CCOC(=O)C1=C(C)OC(n2cccc2)=C(C#N)C1c1cc(OC)c(OC)c(OC)c1 (stereo not drawn),·,–,·,·,·,·
COc1ccc(/C=C/C(=O)Nc2ccccc2C(=O)O)cc1,–,–,?,–,–,–
